Screening results as filed in PubChem BioAssay.
ELG1 DNA repair: qHTS screen for small molecules that inhibit ELG1-dependent DNA repair in human embryonic kidney (HEK293T) cells expressing luciferase-tagged ELG1. HEK293T ELG1-luciferase reporter, luminescence, 16 h; DNA damage induced by 5-fluorouridine. Potency, µM (series often up to 46.1 µM), without a hit: at the top dose activity change, negative = inhibition, actives largely listed as inhibitors. 330,000 compounds, 2.3% hits. AID 504467, 2011; also: % is scaled to controls: 0 for no effect and ±100 for the full control effect; nearly all actives have a fitted effect of over 55% in size
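Cells (2,000 per well) received 5-fluorouridine plus test compound or DMSO and were incubated 16 hr at 37 °C, 5% CO2. Luciferase activity was read by luminescence 30 min after ONE-Glo addition; signal suppression marked inhibition of damage-induced ELG1 function.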
FLuc modulator: qHTS profiling assay for firefly luciferase inhibitor/activator using purifed enzyme and Km concentrations of substrates (counterscreen for miR-21 project). Luciferin 4-monooxygenase (Photinus pyralis), P08659. purified FLuc, Km substrates, luminescence inhibition. Potency, µM (series often up to 57.5 µM), inactives show at the highest dose activity change, negative = inhibition, usual class: inhibitors. 360,000 compounds, 6.9% hits;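 also: plate controls were vehicle for no effect and reference inhibitor for full effect; nearly all actives have a fitted effect of over 55% in size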
Target sequence (P08659 whole entry, looked up): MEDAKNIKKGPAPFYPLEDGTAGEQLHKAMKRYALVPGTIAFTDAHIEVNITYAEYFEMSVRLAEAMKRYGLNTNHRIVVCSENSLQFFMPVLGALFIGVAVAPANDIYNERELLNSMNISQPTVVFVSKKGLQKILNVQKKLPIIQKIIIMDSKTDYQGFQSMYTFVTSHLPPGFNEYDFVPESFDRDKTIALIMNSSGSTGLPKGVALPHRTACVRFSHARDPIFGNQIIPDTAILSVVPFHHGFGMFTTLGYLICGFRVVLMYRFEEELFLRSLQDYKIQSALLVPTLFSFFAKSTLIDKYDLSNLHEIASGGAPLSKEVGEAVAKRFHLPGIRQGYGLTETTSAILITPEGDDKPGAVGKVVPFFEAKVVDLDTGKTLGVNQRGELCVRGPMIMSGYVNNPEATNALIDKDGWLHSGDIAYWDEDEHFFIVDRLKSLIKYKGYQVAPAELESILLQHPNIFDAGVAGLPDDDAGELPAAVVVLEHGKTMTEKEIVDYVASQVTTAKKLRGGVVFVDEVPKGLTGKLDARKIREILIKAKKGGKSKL
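Purified P. pyralis luciferase (10nM final) with 10uM D-luciferin and 10uM ATP (Km levels) in 50mM Tris acetate pH 7.5, 10mM Mg acetate, 0.01% Tween-20, 0.05% BSA; qHTS 6-point titration, ~60 µM downward; luminescence read.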
SMN2 splice enh: qHTS Assay for Enhancers of SMN2 Splice Variant Expression; 210,000 compounds, 2.8% hits; AID 1458, 2008; HEK293 SMN2-luciferase splicing reporter, luminescence, 30-36 h; Potency, µM (series often up to 46.1 µM), for the others: at the highest dose activity change, positive = activation, hits mostly activators; also: % of control where 0% means no effect; nearly all actives have a fitted effect of over 55% in size
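HEK293 cells carry an SMN2 […]–luciferase reporter in which exon 7 inclusion puts luciferase in frame. Cells were plated 10-12 h before compound addition, then incubated 30-36 h at 37C. ONE-Glo luminescence was read; sodium butyrate at 4.5 mM final served as control.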
NPC1 promoter act: qHTS Assay for NPC1 Promoter Activators; Huh7 NPC1 promoter luciferase reporter, 24 h; Potency, µM (highest dose often 9.22 µM), for the others: at the top dose activation, hits mostly activators; 320,000 compounds, 2.4% hits; also: % of control where 0% means no effect; nearly all actives have a fitted effect of over 60% in size
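Luminescence from an NPC1 promoter-driven luciferase reporter in stably transfected Huh7 cells was measured after 24 h compound treatment at 37 °C, followed by 10 min ambient incubation with luciferase detection reagent.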
ELG1 genotoxic: qHTS screen for small molecules that induce genotoxicity in human embryonic kidney (HEK293T) cells expressing luciferase-tagged ELG1. HEK293T ELG1-luciferase reporter, luminescence, 16 h. Potency, µM (highest dose often 46 µM), inactives show top-dose activity change, positive = activation, most hits filed as activators. 330,000 compounds, 1.3% hits; also: % of control where 0% means no effect; nearly all actives have a fitted effect of over 60% in size
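DMSO vehicle served as control against compound-treated ELG1-luciferase HEK293T cells; exposure lasted 16 hr at 37 °C and 5% CO2, followed by ONE-Glo luminescence detection after 30 min.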
Rab9 prom act: qHTS Assay for Rab9 Promoter Activators | Potency, µM (top dose mostly 9.22 µM), for the others: at the top dose activation, negative = inhibition, usual class: activators | AID 485297, 2010 | Huh7 Rab9 promoter-luciferase reporter, luminescence, 24 h | 320,000 compounds, 2.8% hits; also: % of control where 0% means no effect; nearly all actives have a fitted effect of over 60% in size
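Quantitative HTS format; Huh7 Rab9-luciferase reporter cells (1500/well) receive compound 2 h post-plating, incubate 24 h at 37 °C, then get luciferase reagent for 10 min before luminescence reading.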
The depositor's hits bear a star; ? = inconclusive; · = not tested or not shown; [ ] = another dose, or the depositor's remark. Hits are enriched below; roughly 9.4% of the tested compounds scored in any of these assays. Calls follow the shape of the dose curve; as a rule, active = well fitted curve in the direction sought with a large enough effect; inconclusive = small, poorly fitted or top-dose-only effect, or another doubt; inactive = no such curve, though single readings can be large; an effect the other way counts as inactive or inconclusive. Potency is read from the fitted curve at half-maximal effect.

SMILES	ELG1 DNA repair	FLuc modulator	SMN2 splice enh	NPC1 promoter act	ELG1 genotoxic	Rab9 prom act
COCC(C)n1c(C)cc(C(=O)CSc2nnnn2C2CCCC2)c1C (configuration not stated)	?	4.3µM*	·	?	?	?
Cc1cc2c(cc1S(=O)(=O)Nc1cccc(Cl)c1C)n(C)c(=O)c(=O)n2C	·	-3%	·	·	·	·
C=CCOc1ccc(/C(O)=C2/C(=O)C(=O)N(CCCn3ccnc3)C2c2cccs2)cc1 (configuration not stated)	?	15µM*	3%	25%	4%	?
O=C(NCC(c1ccc2c(c1)OCO2)N1CCOCC1)c1ccc(F)cc1 (configuration not stated)	·	-3%	·	·	·	·
CN1/C(=C\C(=O)CSc2nnc(NCc3ccccc3)s2)C(C)(C)c2ccccc21	18µM*	?	-41%	-3%	-13%	-8%
Cc1ccc(OCC(=O)OCCN2C(=O)c3ccccc3C2=O)cc1C	-6%	-2%	27%	-4%	-4%	1%
COc1ccc2cnn(-c3ccc(OC(F)(F)Cl)cc3)c(=O)c2c1OC	28%	0%	·	21%	4%	26%
COc1ccc(CCN(C)C(=O)CN2C(=O)NC3(CCCCC3C)C2=O)cc1OC (configuration not stated)	1%	5%	·	-1%	-3%	3%
COCC(=O)Nc1cccc(C(F)(F)F)c1	1%	0%	3.5µM*	-2%	0%	-1%
COc1ccc(CNC(=O)c2cccnc2Sc2ccc(Cl)cc2)cc1	6%	-1%	-8%	-1%	1%	3%
O=C(CSc1ccccn1)c1ccc2c(c1)OCO2	?	11µM*	11µM*	3.5µM*	4.6µM*	2.5µM*
O=C(NCCC1=CCCCC1)c1ccc2c(=O)n3nc(Nc4ccccc4)sc3nc2c1	·	1%	·	·	·	·
Cc1nc(SCc2nc3ccc(C(=O)c4ccccc4)cc3[nH]2)c2oc3ccccc3c2n1	4.6µM*	·	·	·	3%	·
COc1ccc(Cn2c(=O)c3oc4ccccc4c3n(Cc3ccccc3)c2=O)cc1	·	5%	·	·	·	·
CCN1CCN(c2ccc(S(=O)(=O)N3CCOCC3)cc2NC(=O)/C=C/c2ccc(C)cc2)CC1	13%	0%	·	-4%	?	2%
COc1cccc(-c2nc(CS(=O)(=O)CC(=O)NCCc3cc(OC)ccc3OC)c(C)o2)c1	21µM*	-1%	·	-3%	-11%	0%
N#CC(C(=O)Nc1ccccc1)=C1Nc2ccccc2N1	-9%	21µM*	-26%	-1%	5%	19%
COc1cc(OC)c(NS(=O)(=O)c2cc(-c3cnc(C)o3)ccc2OC)cc1Cl	·	-2%	·	·	·	·
Cc1ccc(Nc2nc(=O)c3cccnc3s2)cc1	?	12µM*	18%	3.2µM*	?	2.5µM*
CSCCC(NS(=O)(=O)c1ccc2c(c1)oc(=O)n2C)C(=O)N1CCN(c2cc(Cl)ccc2C)CC1 (configuration not stated)	·	5%	·	·	·	·
Cc1ccccc1NS(=O)(=O)c1ccc2[nH]cc(C(=O)N3CCCC3)c(=O)c2c1	·	3%	·	·	·	·
Cc1ccc(NC2c3ncccc3C(=O)N2c2ccccc2C)cc1C (configuration not stated)	11%	24µM*	-3%	5%	1%	-4%
CC(=O)c1cc(O)c2ccccc2c1O	?	?	·	5%	13%	-1%
CSCc1c(C(=O)Nc2ccc3c(c2)OCO3)oc2ccccc12	?	19µM*	·	-26%	11%	19%
O=C(c1ccc(Br)o1)N1CCN(c2ccc3nnc(-c4ccccc4)n3n2)CC1	?	-1%	131%	-2%	-31%	-3%
SMILES	ELG1 DNA repair	FLuc modulator	SMN2 splice enh	NPC1 promoter act	ELG1 genotoxic	Rab9 prom act
O=C(N/N=C/c1cccs1)c1cccc(NC(=O)c2ccccc2Cl)c1	-4%	24µM*	1%	10%	1%	8%
COc1cc(C#Cc2c(-c3cncn3C)n(C)c3ccc(-c4cc(OC)c(OC)c(OC)c4)cc23)cc(OC)c1	5.2µM*	·	·	·	-11%	·
O=C(CCc1ccccc1)NNC(=O)c1ccccc1F	8%	0%	·	0%	1%	-3%
Cc1ccc(NC(=O)C2COc3ccccc3O2)nc1 (configuration not stated)	?	13µM*	-6%	24%	10µM*	27%
COc1cccc(COc2cc3ccccc3nc2C)c1	?	19µM*	-14%	-10%	0%	-28%
CNS(=O)(=O)c1cn(CC(=O)N2CCN(c3ccc(C)cc3C)CC2)cc1S(=O)(=O)NC	·	4%	·	·	·	·
CCc1nnc(NC(=O)c2oc3ccc(Br)cc3c2C)s1	?	·	·	·	19%	·
O=C(Nc1ccc2c(c1)OCO2)c1cncc(Br)c1	?	27µM*	21%	?	6%	?
O=Cc1ccc(-c2nc3ccccc3s2)o1	?	11µM*	11µM*	27%	?	?
Cc1ccc(/C=C(\C#N)C(=O)Nc2ccc(Br)cc2)o1	·	3%	3.2µM*	·	·	·
Cc1ccc(NC(=O)c2ccc(C(=O)c3ccccc3)cc2)nc1	?	19µM*	·	30%	?	28%
Cc1ccc(NC(=O)C2CCCN(c3nnc(-n4c(C)ccc4C)s3)C2)c(C)c1 (configuration not stated)	·	-2%	10%	·	·	·
C/C=C/c1ccc(O)c(OC)c1	6%	-1%	-2%	-3%	-18%	2%
CCc1c(C(=O)N/N=C/c2ccsc2)csc1C	?	?	3%	-5%	11%	-4%
CC(C)CCNC(=O)C1CCN(c2nc3ccccc3o2)CC1	?	-2%	-31%	1%	-7%	-1%
Cc1cc(C)c2nc(-c3ccccn3)cc(C(=O)Nn3cnnc3)c2c1	-4%	19µM*	0%	-3%	0%	2%
CC(C)C(O)(C(C)C)C(C)C	·	·	-3%[9.22 µM]	·	·	·
Nc1ccccc1Nc1cc(-c2ccccc2)[nH]n1	?	11µM*	?	-28%	8%	-16%
CN(N=O)c1ccc(/C=C\c2ccnc3ccccc23)cc1	·	·	0%[9.22 µM]	·	·	·
Cc1[nH]c2ccc(C(=O)Nc3ccncc3)cc2c1C	12µM*	17µM*	·	-1%	-2%	5%
CC(=O)N/N=C\c1ccccc1OC/C=C/c1ccccc1	?	-17%	·	?	16µM*	27%
COC(=O)C(C(=O)OC)c1ccc(NC(=O)c2cccc(Cl)c2)cc1	?	-1%	?	?	18%	?
CCOc1ccccc1CNC(=O)C1CCN(C(=O)N2CC(CC)Oc3ccc(C)cc32)CC1 (configuration not stated)	·	-3%	·	·	·	·
